Molecules are shown by their SMILES. Active and inactive are the calls of the source. Entries that show only a call come without a potency. Calls follow the shape of the dose curve; as a rule, active = well fitted curve in the direction sought with a large enough effect; inconclusive = small, poorly fitted or top-dose-only effect, or another doubt; inactive = no such curve, though single readings can be large or run the other way.

This passage reports Potency results from PubChem BioAssay (NCATS).
Potency is read from the fitted curve at half-maximal effect.

Chain of Guanine nucleotide-binding protein G(i) subunit alpha-1 (Homo sapiens) (P63096 whole entry, looked up): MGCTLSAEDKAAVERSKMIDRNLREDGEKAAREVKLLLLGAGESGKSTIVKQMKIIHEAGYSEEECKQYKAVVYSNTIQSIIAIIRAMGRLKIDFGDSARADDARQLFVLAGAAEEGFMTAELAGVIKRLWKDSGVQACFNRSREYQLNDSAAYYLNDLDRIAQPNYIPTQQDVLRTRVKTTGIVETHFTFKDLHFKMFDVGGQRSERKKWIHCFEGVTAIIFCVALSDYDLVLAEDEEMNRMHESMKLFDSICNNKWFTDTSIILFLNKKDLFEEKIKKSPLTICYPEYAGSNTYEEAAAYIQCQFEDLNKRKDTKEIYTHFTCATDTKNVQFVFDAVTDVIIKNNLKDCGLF

The target of this experiment is Guanine nucleotide-binding protein G(i) subunit alpha-1 (Homo sapiens) (UniProt P63096). Description: qHTS Assay for Inhibitors of RGS12 GoLoco Motif Activity (Green Fluorophore) (AID 879). To be noted: Galphai1/FITC-RGS12 GoLoco peptide, fluorescence polarization; series mostly up to 57.1 µM. The text has this:
Assay Overview: NIH Molecular Libraries Screening Centers Network [MLSCN] NIH Chemical Genomics Center [NCGC] MLSCN Grant: NS053754-01 Assay Provider: Siderovski, David P, University of North Carolina at Chapel Hill G-protein-coupled receptors (GPCRs) are major targets for drug discovery. The regulator of G-protein signaling (RGS)-protein family has important roles in GPCR signal transduction. RGS proteins contain a conserved RGS-box, which is often accompanied by other signaling regulatory elements. RGS proteins accelerate the deactivation of G proteins to reduce GPCR signaling; however, some also have an effector function and transmit signals. Combining GPCR agonists with RGS inhibitors should potentiate responses, and could markedly increase the agonist's regional specificity. The diversity of RGS proteins with highly localized and dynamically regulated distributions in brain makes them attractive targets for pharmacotherapy of central nervous system disorders. […] A complex of Gai1 and fluorescently labeled G-alpha-binding peptide (the "GoLoco motif") derived from RGS12 is incubated with library members. Inhibitors of the binding are detected by a decrease in the fluorescence polarization (FP) of the fluorophore. Protein was supplied by Prof. David Siderovski, University of North Carolina at Chapel Hill.
Assay Protocol: Reagents/Controls: Assay Buffer: 10 mM Tris-HCl, 150 mM NaCl, 0.1 mM GDP (prepared fresh), and 0.05% NP40 at pH 7.5. […] 10 nM FITC labeled peptide/50 nM protein in columns 1, 2, 5 - 48. Titration of unlabeled peptide control ([H][…][NH2], custom synthesized and HPLC-purified by Tufts University Core Facility) from 10 mM, then 1:2 dilution, 16-point in duplicate, pin-transferred to column 2, rows 1 to 32. Column 1 is neutral. FITC-labeled RGS12-GoLoco peptide was custom-synthesized and HPLC-purified by Michael Berne of Tufts University Assay Steps. Four uL of reagents were dispensed to 1536-well Greiner black solid-bottom plates. Compounds and controls (23 nL) were transferred via Kalypsys PinTool. The plates were incubated for 10 min at room temperature, and then read on ViewLux (Perkin-Elmer) High-throughput CCD imager using FITC polarization filter sets for the fluorescein-labeled decapeptide probe.During dispense, reagent bottles were kept submerged into 4 deg C water bath and all liquid lines were covered with aluminum foil to minimize probe and protein degradation. All screening operations were performed on a Kalypsys robotic system (Kalypsys, Inc., San Diego, CA) containing one RX-130 and two RX-90 anthropomorphic robotic arms.
As for `NCCc1cnc[nH]1`, the Potency entry was “inactive”.
Regarding `CC(C)Cc1ccc(C(C)C(=O)O)cc1` (stereo not given), the Potency entry was “inactive”.
For `CCOC(=O)C(C)(C)Oc1ccc(Cl)cc1` the value was “inactive”; for `CS(=O)(=O)Nc1ccc([N+](=O)[O-])cc1Oc1ccccc1`, “inactive”; for `Cc1cn([C@H]2C=C[C@@H](CO)O2)c(=O)[nH]c1=O`, “inactive”.
The value for `Nc1ccn([C@H]2CC[C@@H](CO)O2)c(=O)n1` was “inactive”; that for `NC(=O)NO` was “inactive”; that for `OCCN(CCO)c1nc(N2CCCCC2)c2nc(N(CCO)CCO)nc(N3CCCCC3)c2n1` was 10 µM (active).
For `CN(C)C(=O)C(CCN1CCC(O)(c2ccc(Cl)cc2)CC1)(c1ccccc1)c1ccccc1` the value was “inactive”.
On to `Nc1nc2c(ncn2COC(CO)CO)c(=O)[nH]1`, for which the Potency result is “inactive”.
The value for `COc1cc2c(c(OC)c1OC)-c1ccc(OC)c(=O)cc1[C@@H](NC(C)=O)CC2` was “inactive”; that for `NS(=O)(=O)c1cc2c(cc1Cl)NCNS2(=O)=O` was “inactive”.
With `Clc1ccccc1C(c1ccccc1)(c1ccccc1)n1ccnc1`, the Potency entry is “inactive”.
The value for `Fc1ccc([C@@H]2CCNC[C@H]2COc2ccc3c(c2)OCO3)cc1` was “inactive”; that for `Cc1ccccc1N1C(=O)c2cc(S(N)(=O)=O)c(Cl)cc2NC1C` (stereo not given) was “inactive”.
The value for `NC(=O)OCC(COC(N)=O)c1ccccc1` was “inactive”.
The value for `Cc1cnc(C(=O)NCCc2ccc(S(=O)(=O)NC(=O)NC3CCCCC3)cc2)cn1` was “inactive”; that for `O=c1c(O)c(-c2ccc(O)c(O)c2)oc2cc(O)cc(O)c12` was “inactive”; that for `O=C(C1CCCCC1)N1CC(=O)N2CCc3ccccc3C2C1` (stereo not given) was “inactive”.
As for `COc1ccc2[nH]cc(CCNC(C)=O)c2c1`, the Potency entry was “inactive”.
The value for `CN(C)CCCN1c2ccccc2CCc2ccc(Cl)cc21` was “inactive”; that for `Nc1c2c(nc3ccccc13)CCCC2` was “inactive”; that for `CCC1(c2ccccc2)C(=O)NCNC1=O` was “inactive”.
With `Cn1ccc2cc3c(cc21)CCN3C(=O)Nc1cccnc1`, the Potency result was “inactive”.
For `NCCCCCC(=O)O` the value was “inactive”.
The value for `O=C(c1ccc(F)cc1)C1CCN(CCn2c(=O)[nH]c3ccccc3c2=O)CC1` was “inactive”; that for `N[C@@H](Cc1c[nH]c2ccc(O)cc12)C(=O)O` was “inactive”.
For `COc1ccc2c(c1)c(CC(=O)O)c(C)n2C(=O)c1ccc(Cl)cc1`, the Potency entry is “inactive”.
Turning to `CN(Cc1cnc2nc(N)nc(N)c2n1)c1ccc(C(=O)N[C@@H](CCC(=O)O)C(=O)O)cc1`, the Potency result is “inactive”.
The value for `CN1CCN(CCCN2c3ccccc3Sc3ccc(Cl)cc32)CC1` was “inactive”; that for `Cn1c(=O)c2c(ncn2C)n(C)c1=O` was “inactive”.
For `CCCCc1oc2ccccc2c1C(=O)c1cc(I)c(OCCN(CC)CC)c(I)c1` the value was “inactive”; for `CCOC(=O)Nc1ccc(NCc2ccc(F)cc2)nc1N`, “inactive”; for `COc1nc(C)nc(Cl)c1NC1=NCCN1`, “inactive”.
The value for `Cc1ccc(C(=O)Nc2ccc(S(=O)(=O)O)c3cc(S(=O)(=O)O)cc(S(=O)(=O)O)c23)cc1NC(=O)c1cccc(NC(=O)Nc2cccc(C(=O)Nc3cc(C(=O)Nc4ccc(S(=O)(=O)O)c5cc(S(=O)(=O)O)cc(S(=O)(=O)O)c45)ccc3C)c2)c1` was “inactive”; that for `O=C(CCCN1CCC(O)(c2ccc(Cl)cc2)CC1)c1ccc(F)cc1` was “inactive”; that for `CN(C)CCC=C1c2ccccc2C=Cc2ccccc21` was “inactive”.
Take `Clc1ccc(C(c2ccccc2Cl)C(Cl)Cl)cc1` (stereo not given): the Potency result is “inactive”.
With `OCCN1CCN(CCCN2c3ccccc3Sc3ccc(C(F)(F)F)cc32)CC1`, the Potency entry was “inactive”.
The value for `NCCS(=O)(=O)O` was “inactive”.
